# Screening results as filed in PubChem.
# mHTT CaM bind = inhibitors of human mutant huntingtin-calmodulin interaction. AlphaScreen His-mHTT/GST-CaM binding, luminescence. inhibition, % at 15 µM. AID 1671202. 190,000 compounds, 3.6% hits. P42858;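 also: 0% = both proteins with DMSO and 100% = one protein alone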
# Pf apPOL block = Pf-apPOL DNA polymerase inhibition; inhibition, % at 10 µM; AID 1794808; Recombinant Pf-apPOL, molecular beacon fluorescence, 1.5 h; 210,000 compounds, 0.25% hits
# * hit, by the source's call; . = no result given; ! = not confirmed by another sample. Compounds with a hit are over-represented: about 3.6% of the library has one in this group of screens. Rule as the data show it: active = inhibition above about 50%; inactive = the rest.
SMILES,mHTT CaM bind,Pf apPOL block
CC(=O)C1=C(C)NC(SCC(=O)c2ccc([N+](=O)[O-])cc2)=C(C#N)C1c1cccc(C)c1 (centres undefined),63.5*,0.7
Clc1ccc(C2CC(c3cccc(Br)c3)Nc3ncnn32)cc1 (centres undefined),53.0*,-2.5
CC(CC(=O)N1CCN(c2cccc(Cl)c2)CC1)c1ccccc1 (centres undefined),21.8,-16.2
Nc1nc(Nc2ccccc2)nc2cccc(F)c12,-9.9,2.0
O=C(NCCN1CCCC1)C1CCN(c2nccnc2Sc2ccccc2)CC1,8.4,-5.0
COc1ccc(OCC(=O)Nc2ccc(S(=O)(=O)Nc3cc(OC)nc(OC)n3)cc2)cc1,25.0,0.7
O=C(Nc1cccc(Cl)c1)c1cc(S(=O)(=O)NCCc2ccc(Cl)cc2)ccc1F,80.0*,-7.9
COc1ccc(NC(=O)C2(C)Oc3cccnc3N(C)C2=O)c(OC)c1 (centres undefined),7.1,-1.3
COc1ccc(C2CC(O)(c3ccccc3)Oc3cc(C)c(Cl)c(C)c32)cc1 (centres undefined),89.3*,-2.7
O=C(NC1CCCC1)c1ccnc(-c2cccs2)c1,-3.7,-2.8
CSc1nc2ccc(N=Cc3ccc(O)cc3)cc2s1,20.0,8.9
Cc1ccc2c(c1)NC(=O)C(C(=O)NC1CC1)O2 (centres undefined),0.1,-4.6
CCCN1CCC(=O)N([C@H](COc2ccccc2)c2ccccc2)CC1,22.1,-9.3
O=C(NCc1ccc(Br)cc1)c1nnc2ccc(-c3ccccc3)nn12,-4.9,-2.5
COc1ccc2[nH]c([S@@](=O)Cc3ncc(C)c(OC)c3C)nc2c1,.,5.3
O=C(NC(c1cccs1)c1cc([N+](=O)[O-])c2cccnc2c1O)C1CCCCC1 (centres undefined),47.0,-6.1
N#C/C(=C\c1c[nH]c2ccccc12)C(=O)Nc1cc([N+](=O)[O-])ccc1Cl,7.0,-3.6
Cc1cc(O)c2c(c1)OC(=Cc1ccc(F)cc1)C2=O,9.6,-1.8
Cc1noc(-c2ccccc2Cl)c1C(=O)NCCc1ccc(F)cc1,55.2*,-1.4
CC(C)c1ccc(C2CC(c3ccc(F)cc3)Nc3nc(N)nn32)cc1 (centres undefined),42.9,-9.1
Fc1ccc(N2COc3ccc(Cl)cc3C2)cc1,50.0*,-4.7
CCn1cc(C2=CCN(C(=O)Nc3ccc4c(c3)OCCO4)CC2)c2cccnc21,34.4,-4.0
COc1ccc(OC)c(NC(=O)c2c(NCc3cccnc3)sc3c2CCCC3)c1,69.0*,-16.5
O=C(c1csc(Nc2ccccc2)n1)N1CCN(c2ccccc2F)CC1,80.3*,-3.0
CCCCC[C@@H](C)N1C[C@@H](COCc2ccccc2)Oc2cc(N3CC[C@H](O)C3)ccc2S1(=O)=O,89.7*,-3.3
SMILES,mHTT CaM bind,Pf apPOL block
O=C(c1ccc2c(c1)C1C=CCC1C(c1cccc([N+](=O)[O-])c1)N2)N1CCCCC1 (centres undefined),81.3*,-1.1
COc1ccc(N2COc3cc4c(cc3C2)OCO4)cc1,7.0,-8.3
Cc1ccccc1N1CCN(C(=O)c2sc(Nc3ccc(F)cn3)nc2C)CC1,100.1*,-4.3
CC1=NN(c2ccc(Cl)c(Cl)c2)C(=O)/C1=C/c1ccc(C)c([N+](=O)[O-])c1,12.0,-0.1
CC(=O)Nc1ccc(Nc2nc(-c3c(C)nc4ccccn34)cs2)cc1,20.8,-4.3
Cc1nc2sc(C(=O)Nc3c(F)cccc3F)c(C)c2c(=O)[nH]1,-7.0,-4.6
COc1ccc2oc(=O)c(C(=O)N3CCOCC3)cc2c1,-6.0,-3.1
COc1ccc(Cl)cc1NC(=O)C1CCN(c2nccnc2Oc2ccccc2)CC1,22.4,-2.1
COc1cc(C=CC(=O)c2ccc(Br)cc2)ccc1OC(=O)c1cccnc1,-4.8,-26.3
O=C(NCc1cccnc1)c1ccc(N2CCN(c3ccccn3)CC2)c([N+](=O)[O-])c1,30.0,-5.3
CC1=NN(c2ccccc2)C(=O)/C1=C/c1ccc2c(c1)OCO2,8.0,3.7
O=C(Nc1nc2c(s1)CN(C(=O)c1cnn(-c3ccccc3)n1)CC2)c1ccco1,52.7*,6.1
CCn1c(N2CCC(C(=O)N3CCN(c4ccccn4)CC3)CC2)cc(=O)n(C)c1=O,53.1*,-1.1
O=C(NCc1ccc2c(c1)OCO2)C1CCN(c2cc(N3CCCCC3)ncn2)CC1,-3.5,-4.7
Cc1ccccc1CC(=O)N1CCCC(COc2ccc(C(=O)NC3CC3)cc2)C1 (centres undefined),-4.5,-2.7
C#CC(C=CC)OC(=O)c1ccccc1C(=O)O (centres undefined),.,53.3*
CC1CN(Cc2cc([N+](=O)[O-])c3cccnc3c2O)CC(C)O1 (centres undefined),100.0*,-4.5
COc1ccc(C2CC(O)(c3ccccc3)Oc3cc(OC)c(OC)c(OC)c32)cc1 (centres undefined),86.3*,-1.5
COc1ccc(C2C3=C(CC(C)(C)CC3=O)Nc3nc(-c4ccc(O)cc4)nn32)cc1 (centres undefined),50.2*,1.5
O=C(NCCC1=CCCCC1)c1c[nH]c2ncccc12,6.8,3.2
Cc1cccc(C2=N/C(=C\c3cc(Br)cs3)C(=O)O2)c1,12.0,-1.9
CN(C)c1ccc(-c2nc(C(Cl)(Cl)Cl)nc(C(Cl)(Cl)Cl)n2)cc1,20.0,-5.3
Cc1cc(C)c2c3c([nH]c2c1)CCC(NC(=O)C1CCCC1)C3 (centres undefined),36.3,1.6
CC1(C)CC(=O)C2=C(C1)N=C1c3ccccc3C(=O)C1C2c1ccc2c(c1)OCO2 (centres undefined),49.0,-3.2
COc1ccc(C)cc1S(=O)(=O)n1nc(C)cc1C,-21.4,-3.1
SMILES,mHTT CaM bind,Pf apPOL block
O=C(Cc1ccccc1Cl)NCC1(c2cccs2)CC1,-20.3,-3.4
C[C@H](c1ccccc1)N1C[C@@H](COCc2ccccc2)Oc2cc(N3CC[C@H](O)C3)ccc2S1(=O)=O,77.8*,-2.1
O=[N+]([O-])c1cc2c(cc1CN1CCN(c3ccccc3)CC1)OCO2,15.3,-1.0
O=C(CSc1nnc(-c2ccccc2F)o1)N1CCCc2ccccc21,-0.2,0.3
Cc1ccc(NC(=O)C2CC(=O)N(C)C(=Nc3cccc(F)c3)S2)cc1Cl (centres undefined),19.0,0.4
COc1ccc(CN2CCc3nc(N4CCCC4)ncc3C2)c(OC)c1,98.9*,0.9
CCCN1CCN(c2ncc3c(n2)CCN(Cc2ccc(Br)cc2)C3)CC1,31.8,-3.9
Cc1ccc(N2C(=O)C3N=NN(c4ccc(F)cc4)C3C2=O)cc1C (centres undefined),4.0,-2.7
COc1cccc(C2=NN3C(C2)c2cccc(OC)c2OC3c2cc(OC)c(OC)c(OC)c2)c1 (centres undefined),48.0,-22.4
Cc1ccc(-c2cc(C(=O)N3CCN(c4ccc(F)cc4)CC3)ccn2)s1,74.1*,32.9
CC(=O)N1CCN(C(=O)c2cccn2CC(=O)N2CCc3ccccc32)CC1,0.9,-4.3
CCCN1C(=O)Cc2cc(C(=O)N3CCN(c4ccccn4)CC3)ccc21,4.5,-3.0
COc1ccccc1N1CCN(CC(O)COc2ccc(C)c(C)c2)CC1 (centres undefined),38.4,-2.2
O=C(Nc1nc(-c2ccccn2)cs1)c1sc2ccccc2c1Cl,100.0*,-1.8
